An excerpt weighted towards active compounds, which were near 2.7% of everything screened.
PAFAH1B2 inh: PAFAH1B2 enzyme inhibitors, primary screen, biochemical, fluorescence polarization, human | Platelet-activating factor acetylhydrolase IB subunit alpha2 (Homo sapiens), P68402 | recombinant PAFAH1B2, FP-rhodamine activity probe | inhibition, % at 3.39 µM | 340,000 compounds, 1.2% hits;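 active = inhibition above the mean of all tested compounds plus 3 SD, cut at about 24% in these data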;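 note: 0% = enzyme with DMSO and 100% = wells lacking PAFAH1B2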
Target sequence (P68402 whole entry, looked up): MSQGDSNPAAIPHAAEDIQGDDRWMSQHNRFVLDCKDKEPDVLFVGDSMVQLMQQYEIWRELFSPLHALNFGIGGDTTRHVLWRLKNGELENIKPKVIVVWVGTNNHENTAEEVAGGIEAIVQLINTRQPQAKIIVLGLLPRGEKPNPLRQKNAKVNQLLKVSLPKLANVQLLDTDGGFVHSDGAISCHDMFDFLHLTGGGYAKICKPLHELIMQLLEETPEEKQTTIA
TCR-CD3 inh: inhibitors of human TCR-CD3 interaction, primary screen, biochemical, fluorescence, TAMRA-labeled TCR probe; inhibition, % at 9.4 µM; 360,000 compounds, 0.37% hits; AID 651800, 2012; in the data active = inhibition above about 19%;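 note: recombinant mutant TCR 2C K166C tagged with TAMRA read by polarization; 0% = receptor in buffer alone and 100% = receptor with positive control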
PAFAH2 inh: PAFAH2 enzyme inhibitors, primary screen, biochemical, fluorescence polarization, human | recombinant PAFAH2, FP-rhodamine activity probe | AID 492956, 2010 | 340,000 compounds, 0.99% hits | Platelet-activating factor acetylhydrolase 2, cytoplasmic (Homo sapiens), Q99487 | inhibition, % at 3.39 µM;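 active = inhibition above the mean over all tested compounds plus 3 SD, cut at about 30% in these data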;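 note: inhibitors block probe labeling of enzyme so polarization drops; 0% = enzyme with DMSO and 100% = wells lacking PAFAH2 protein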
PAFAH1B3 FP inh: PAFAH1B3 enzyme inhibitors, primary screen, biochemical, fluorescence polarization, human | recombinant PAFAH1B3, FP-rhodamine probe | inhibition, % at 3.39 µM | 340,000 compounds, 0.28% hits;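 active = inhibition above the screen-wide average of all tested compounds plus 3 SD, cut at about 25% in these data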;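 note: 0% = enzyme with DMSO only and 100% = wells lacking PAFAH1B3 protein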
Target sequence (Q15102 whole entry, looked up): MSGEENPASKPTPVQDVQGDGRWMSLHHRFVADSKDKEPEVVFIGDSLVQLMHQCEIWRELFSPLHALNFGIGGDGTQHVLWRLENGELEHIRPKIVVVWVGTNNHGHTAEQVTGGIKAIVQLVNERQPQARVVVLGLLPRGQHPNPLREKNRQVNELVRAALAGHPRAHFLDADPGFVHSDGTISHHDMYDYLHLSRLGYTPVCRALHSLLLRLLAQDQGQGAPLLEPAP
pPAFAH inh: pPAFAH enzyme inhibitors, primary screen, biochemical, fluorescence polarization, human. AID 463082, 2010. recombinant pPAFAH, FP-rhodamine probe fluorescence polarization. 330,000 compounds, 1.5% hits. Platelet-activating factor acetylhydrolase (Homo sapiens), Q13093. inhibition, % at 3.39 µM;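 active = inhibition above the mean inhibition across the screen plus 3 SD, cut at about 25% in these data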;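 note: inhibitors block binding of the rhodamine activity-based probe so polarization drops; 0% = enzyme with DMSO and 100% = wells lacking pPAFAH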
PAFAH2 confirm: PAFAH2 enzyme inhibitors, confirmation, biochemical, fluorescence polarization, human; shares compounds with PAFAH2 inh; recombinant PAFAH2, FP-rhodamine activity probe; inhibition, % at 3.39 µM; 2,300 compounds, 65% hits;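 active = mean inhibition over three repeats above a set limit taken from the earlier primary screen, cut at about 30% in these data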;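 note: inhibitor blocks binding of rhodamine activity probe so polarization falls; 0% = enzyme with DMSO and 100% = wells lacking PAFAH2 protein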
* marks the source's active call; other numbers are inactive results; . = not tested or not shown.

SMILES | PAFAH1B2 inh | TCR-CD3 inh | PAFAH2 inh | PAFAH1B3 FP inh | pPAFAH inh | PAFAH2 confirm
O=C(COC(=O)/C=C/c1ccccc1)NCCNC(=O)COC(=O)/C=C/c1ccccc1 | 1 | 4 | -1 | 2 | -8 | .
Cc1ccc(NC(=O)COC(=O)c2ccc(Cl)cc2)cc1S(=O)(=O)N(C)C | -7 | 0 | 61* | -3 | 11 | 56*
O=c1[nH]c(SCc2ccc(OC(F)(F)F)cc2)nc2c1CCC2 | . | 4 | . | . | . | .
COc1ccc(-c2nc3ccccc3s2)cc1NC(C)=O | 1 | 9 | 41* | 19 | 1 | 3
CCOc1ccc(C(=O)OCC(=O)NCc2ccco2)cc1OCC | 8 | 9 | 74* | 4 | 10 | 46*
CCC1(C(N)=O)CC2C=CC1C2 (stereo unspecified) | 3 | 1 | 4 | 14 | . | .
N#CC1(NC(=O)COC(=O)c2ccc(-c3ccc(O)cc3)cc2)CCCCC1 | -2 | 12 | 76* | 0 | 7 | 72*
COc1ccc(C(=O)OCC(=O)Nc2cc(C)c(C)cc2[N+](=O)[O-])cc1 | -1 | -6 | 39* | -2 | 4 | 32*
CCN1C(=O)N[C@H]2C[C@H](C(=O)N3CCCC3)[C@H](C)[C@H](c3ccccc3)C[C@H]21 | . | 3 | . | . | . | .
CC(=O)/C(=C/Nc1ccc(Oc2ccccc2)cc1)c1ccccc1 | 5 | -2 | 10 | 4 | 9 | .
COc1cc(/C=C/C(=O)OCC(=O)NCc2cccs2)ccc1OCC#N | 1 | -1 | 53* | -2 | 6 | 52*
CN(C)Cc1c(O)c(Cl)cc2c3c(c(=O)oc12)CCCC3 | -1 | 6 | 3 | 13 | 5 | .
O=C(COC(=O)c1c(F)cccc1Cl)NC1CCCC1 | 1 | -2 | 37* | 0 | 3 | 12
Nc1[nH]c(C(=O)c2ccccc2)c(-c2cccc3ccccc23)c1C(=O)NCc1ccc(Cl)cc1Cl | . | 3 | . | . | . | .
CC(C)(C)c1cc(OS(C)(=O)=O)ccc1O | 10 | 2 | -3 | 7 | 4 | .
COc1ccc(OC)c(NC(=O)CSc2nnc(NC(=O)c3ccco3)s2)c1 | 6 | -3 | 3 | 2 | 3 | .
CC(C)(CCO)Nc1ncnc2onc(-c3ccc(F)cc3)c12 | 5 | 2 | -1 | 3 | 0 | .
Cc1nc(NC(=O)c2ccccc2)sc1-c1cc(C(=O)NCCO)nn1Cc1ccccc1 | . | -5 | . | . | . | .
N#C/C(=C\c1ccc(O)c(O)c1)C(=O)N1CCc2ccccc21 | 10 | 12 | 49* | 23 | 3 | 33*
N#CC(C#N)=C1C(=O)N(CCN2CCOCC2)c2ccccc21 | -1 | 2 | -2 | 0 | 8 | .
O=C(OCc1nc2ccccc2[nH]1)C12CC3CC(CC(C3)C1)C2 | 9 | -2 | 57* | -7 | 2 | 49*
Oc1ccc(/C=N/n2c(-c3ccco3)csc2=Nc2cccnc2)c(O)c1 | 9 | 3 | 10 | 10 | 19 | .
COc1cccc(-n2cc(C(=O)NCCCOC(C)C)c3ccccc3c2=O)c1 | -4 | 5 | -4 | 3 | 2 | .
Cc1cc(C(=O)OCC(=O)NC2CCCCC2)c(C)o1 | 0 | 4 | 84* | -5 | 7 | 63*
CCOC(=O)c1c(OCCO)nn(-c2ccccc2)c1N | 3 | 2 | -2 | -2 | 4 | .
CCOc1cc(C(=O)OCC(=O)Nc2ccc(F)cc2Cl)ccc1OCC(=O)N1CCOCC1 | 3 | 9 | 76* | -2 | . | 71*
COCCNC(=O)c1cc2c(c(-c3cccc(-c4cc5ccccc5o4)c3)n1)[C@@H](CCO)N(S(=O)C(C)(C)C)C2 (stereo partly specified) | . | 4 | . | . | . | .
COc1ccc(NC(=O)COC(=O)c2cc3c(s2)CCC3)cc1 | -3 | . | 77* | 4 | 12 | 82*

From PubChem
